Results: PubChem BioAssay (NCATS)
“And” between values parts separate entries of the source, which are not always exact repeats. Identical values can stand only once. Records with an inconclusive call do not appear. The source made the active and inactive calls. The call rests on the fitted dose curve; in most records, active means well fitted curve in the direction sought with a large enough effect; inconclusive means small, poorly fitted or top-dose-only effect, or another doubt; inactive means no such curve, though single readings can be large; an effect the other way counts as inactive or inconclusive.

Experiments:
[1] = tested on: W2; experiment: qHTS profiling for inhibitors of Plasmodium falciparum proliferation (AID 504749); further: nearly all actives have a fitted effect of over 60% in size; further: potency means the concentration at half of the fitted maximal effect; conditions: P. falciparum in erythrocytes, SYBR Green DNA, 72 h; series mostly up to 28.7 µM
Procedure, shortened: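 In a 72 h erythrocytic culture (37 C, humidified, 5% CO2) at 2.5% hematocrit and 0.3% starting parasitemia, compounds were tested; SYBR Green I in detergent lysis buffer stained parasite DNA overnight.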

[2] = tested on: CRL-7250; experiment: Cytotoxic Profiling of Annotated Libraries Using Quantitative High-Throughput Screening (AID 1296008); conditions: Five cell lines viability, CellTiter-Glo ATP luminescence, 48-72 h; max response: active compounds read low; further: nearly all actives have a fitted effect of over 60% in size; further: potency means the concentration at half of the fitted maximal effect; on max response: on the % scale 0 is the no-effect control and ±100 the full control effect
Procedure, shortened: (§1)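 Cytotoxicity was measured as CellTiter-Glo ATP luminescence, read after 10 min at room temperature. Compound treatment of the cells lasted 48 or 72 hr at 37 degrees Celsius in a qHTS format.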

[3] = tested on: HEK293; experiment: as above; conditions: Five cell lines viability, CellTiter-Glo ATP luminescence, 48-72 h; max response: active compounds read low
Procedure, shortened: as §1

[4] = tested on: HaCat; experiment: as above; conditions: Five cell lines viability, CellTiter-Glo ATP luminescence, 48-72 h; max response: active compounds read low
Procedure, shortened: as §1

[5] = tested on: KB-3-1; experiment: as above; conditions: Five cell lines viability, CellTiter-Glo ATP luminescence, 48-72 h; max response: active compounds read low
Procedure, shortened: as §1

[6] = tested on: NIH3T3; experiment: as above; conditions: Five cell lines viability, CellTiter-Glo ATP luminescence, 48-72 h; max response: active compounds read low
Procedure, shortened: as §1

[7] = tested on: HACAT; experiment: qHTS assay to identify novel small-molecules to repurpose for Merkel cell carcinoma treatment (AID 1296009); conditions: MCC and control cell lines, CellTiter-Glo viability, 72 h; at 44.8 µM (top of the series) unless noted; further: nearly all actives have a fitted effect of over 60% in size
Procedure, shortened: (§2)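 Cell viability measured by CellTiter-Glo following 72 hr compound treatment at 37 degree celsius, with NPC and MIPE libraries tested in 8- and 11-point concentration series.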

[8] = tested on: MCC-13; experiment: as above; conditions: MCC and control cell lines, CellTiter-Glo viability, 72 h; series mostly up to 46 µM
Procedure, shortened: as §2

[9] = tested on: MCC-26; experiment: as above; conditions: MCC and control cell lines, CellTiter-Glo viability, 72 h; series mostly up to 46 µM
Procedure, shortened: as §2

[10] = tested on: UISO; experiment: as above; conditions: MCC and control cell lines, CellTiter-Glo viability, 72 h; series mostly up to 46 µM
Procedure, shortened: as §2

[11] = tested on: WaGa; experiment: as above; conditions: MCC and control cell lines, CellTiter-Glo viability, 72 h; series mostly up to 46 µM
Procedure, shortened: as §2

[12] = tested on: C33A; experiment: Primary qHTS to identify gynecologic anti-cancer compounds using libraries of approved drugs and bioactive compounds (AID 1345084); conditions: Gynecologic cancer cell panel viability, ATPlite luminescence, 48 h; series mostly up to 57.5 µM; further: on the % scale 0 is the no-effect control and ±100 the full control effect; nearly all actives have a fitted effect of over 55% in size
Procedure, shortened: (§3)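 Cells, 1,000 per well, were allowed to settle for 16 h at 37 C before compound addition. Five concentrations were tested for 48 h, and viability was read by ATPlite luminescence after 15 min at room temperature.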

[13] = tested on: CAOV3; experiment: as above; conditions: Gynecologic cancer cell panel viability, ATPlite luminescence, 48 h; series mostly up to 57.5 µM
Procedure, shortened: as §3

[14] = tested on: CASKI; experiment: as above; conditions: Gynecologic cancer cell panel viability, ATPlite luminescence, 48 h; series mostly up to 57.5 µM
Procedure, shortened: as §3

[15] = tested on: Es-2; experiment: as above; conditions: Gynecologic cancer cell panel viability, ATPlite luminescence, 48 h; series mostly up to 57.5 µM
Procedure, shortened: as §3

[16] = tested on: HeLa; experiment: as above; conditions: Gynecologic cancer cell panel viability, ATPlite luminescence, 48 h; series mostly up to 57.5 µM
Procedure, shortened: as §3

[17] = tested on: HEK293T; experiment: qHTS assay to identify novel small-molecules to repurpose for Merkel cell carcinoma treatment (AID 1296009); conditions: MCC and control cell lines, CellTiter-Glo viability, 72 h; at 44.8 µM (top of the series) unless noted; further: nearly all actives have a fitted effect of over 60% in size
Procedure, shortened: as §2

[18] = tested on: MKL-2; experiment: as above; conditions: MCC and control cell lines, CellTiter-Glo viability, 72 h; series mostly up to 46 µM
Procedure, shortened: as §2

[19] = tested on: MKL-1; experiment: as above; conditions: MCC and control cell lines, CellTiter-Glo viability, 72 h; series mostly up to 46 µM
Procedure, shortened: as §2

[20] = tested on: NIH3T3; experiment: as above; conditions: MCC and control cell lines, CellTiter-Glo viability, 72 h; at 44.8 µM (top of the series)
Procedure, shortened: as §2

O=C1C(CCS(=O)c2ccccc2)C(=O)N(c2ccccc2)N1c1ccccc1 (stereo not drawn)
inactive: Potency [1] | max response [2] -1.85% | max response [3] -3.91% | outcome [4] | max response [5] 4.22% | max response [6] -2.37% | outcome [7] | Potency [8] | Potency [9] | Potency [10] | Potency [11] | Potency [12] | Potency [13] | Potency [14] | Potency [15] | Potency [16]

CN(C)CCOC(=O)C(c1ccccc1)C1(O)CCCC1 (stereo not drawn)
inactive: max response [2] -17.7% | outcome [3] | outcome [4] | max response [5] -12% | max response [6] -1.59% | outcome [7] | outcome [17] | Potency [8] | Potency [18] | Potency [10] | Potency [12] | Potency [13] | Potency [14] | Potency [15] | Potency [16]

CCN(CC)CCNC(=O)c1cc(Br)c(N)cc1OC
inactive: max response [2] 3.66% | max response [3] -7.62% | max response [4] -11.9% | max response [5] -23.2% | max response [6] -9.42% | Potency [8] | Potency [9] | Potency [19] | Potency [18] | Potency [10] | Potency [11] | Potency [12] | Potency [13] | Potency [14] | Potency [15] | Potency [16]

NC(=S)N/N=C/c1cccnc1
inactive: max response [2] -6.1% | max response [3] -29.1% | max response [4] 1.46% | max response [5] 2.69% | max response [6] 1.77% | Potency [8] | Potency [9] | Potency [19] | Potency [18] | Potency [10] | Potency [11] | Potency [12] | Potency [13] | Potency [14] | Potency [15] | Potency [16]

CC(=O)Nc1ccc(OCC(O)CNC(C)C)cc1 (stereo not drawn)
inactive: Potency [1] | max response [2] -5.23% | max response [3] 4.87% | outcome [4] | max response [5] -4.81% | max response [6] -0.995% | outcome [7] | Potency [8] | Potency [19] | Potency [18] | Potency [11] | Potency [12] | Potency [13] | Potency [14] | Potency [15] | Potency [16]

CC1(COc2ccc(CC3SC(=O)NC3=O)cc2)CCCCC1 (stereo not drawn)
inactive: Potency [1] | outcome [2] | max response [3] 0.676% | outcome [4] | max response [5] -1.45% | outcome [6] | outcome [7] | Potency [8] | Potency [9] | Potency [19] | Potency [18] | outcome [20] | Potency [12] | Potency [13] | Potency [14] | Potency [15] | Potency [16]

C=C[C@H]1CN2CC[C@H]1C[C@@H]2[C@@H](O)c1ccnc2ccc(OC)cc12
inactive: max response [2] -2.42% | max response [3] -4.02% | max response [4] -4.58% | max response [5] -6.93% | max response [6] 1.59% | Potency [8] | Potency [9] | Potency [19] | Potency [18] | Potency [10] | Potency [11] | Potency [12] | Potency [13] | Potency [14] | Potency [15] | Potency [16]

CCc1oc2ccccc2c1C(=O)c1cc(Br)c(O)c(Br)c1
inactive: Potency [1] | max response [2] 0.197% | max response [3] -23.3% | outcome [4] | max response [5] -3.26% | max response [6] -25.3% | outcome [7] | Potency [8] | Potency [9] | Potency [19] | Potency [18] | Potency [12] | Potency [13] | Potency [14] | Potency [15]

CCOC(=O)Nc1ccc2c(c1)N(C(=O)CCN1CCOCC1)c1ccccc1S2
inactive: Potency [1] | max response [2] -6.24% | max response [3] -28.3% | max response [4] -10.7% | max response [5] 0.404% | max response [6] -4.09% | Potency [8] | Potency [9] | Potency [19] | Potency [18] | Potency [10] | Potency [11] | Potency [12] | Potency [13] | Potency [14] | Potency [15] | Potency [16]

CC(C(=O)O)c1cccc(Oc2ccccc2)c1 (stereo not drawn)
inactive: max response [2] -6.67% | max response [3] -4.21% | max response [4] -15.2% | max response [5] -5.06% | max response [6] -0.596% | Potency [8] | Potency [9] | Potency [19] | Potency [18] | Potency [10] | Potency [11] | Potency [12] | Potency [13] | Potency [14] | Potency [15] | Potency [16]

O=C1[C@H](CC[C@H](O)c2ccc(F)cc2)[C@@H](c2ccc(O)cc2)N1c1ccc(F)cc1
inactive: max response [2] 1.5% | outcome [2] | max response [4] -6.94% and -19.1% | max response [6] -18.6% and -29.1% | Potency [8] | Potency [9] | Potency [19] | Potency [18] | Potency [10] | Potency [12] | Potency [14] | Potency [15] | Potency [16]

CCN(CC)CCOc1ccccc1C(=O)CCc1ccccc1
active: Potency [1] 2.13 µM | Potency [3] 11.9 µM
inactive: max response [2] -0.916% | outcome [4] | max response [5] -2.43% | max response [6] -3.4% | outcome [7] | Potency [8] | Potency [9] | Potency [19] | Potency [18] | Potency [10] | Potency [12] | Potency [14] | Potency [15] | Potency [16]

O=S(=O)(O)c1ccc(O)cc1
inactive: Potency [1] | max response [2] -8.14% | max response [3] 2.28% | max response [4] -3.34% | max response [5] -1.6% | max response [6] 1.54% | Potency [8] | Potency [9] | Potency [19] | Potency [18] | Potency [10] | Potency [11] | Potency [12] | Potency [13] | Potency [14] | Potency [15] | Potency [16]

NS(=O)(=O)Cc1noc2ccccc12
inactive: Potency [1] | max response [2] 0.547% | max response [3] -4.5% | max response [4] 1.67% | max response [5] 2.97% | max response [6] 0.477% | Potency [8] | Potency [9] | Potency [19] | Potency [18] | Potency [10] | Potency [11] | Potency [12] | Potency [13] | Potency [14] | Potency [15] | Potency [16]
